# ± gives the standard deviation of the averaged measurements.
# Columns and labels:
# [1] = test system: DLD1; test: cell viability (CellTiter-Glo) relative to plate median (fraction of plate median); higher = more viable cells; conditions: 5 µM; treatment time 24 h; reporter: 7TFP
# Method in brief: (§1)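 Luminescence, normalised well by well to the plate median, is tabulated as a mean of independent replicates. There were two replicates, run on colorectal cancer lines stably transduced with lentiviral TCF/Wnt firefly luciferase reporters and dosed with library compounds at a final 5 µM for 24 h. Readouts were firefly luciferase or CellTiterGlo on parallel plates.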
# [2] = test system: HCT116; test: as above; conditions: 5 µM; treatment time 24 h; reporter: TCF4/Wnt
# Method in brief: as §1
# [3] = test system: SW480; test: as above; conditions: 5 µM; treatment time 24 h; reporter: 7TFP
# Method in brief: as §1
# [4] = test system: DLD1; test: TCF/Wnt firefly luciferase reporter signal relative to plate median (fraction of plate median); higher = higher Wnt reporter signal; conditions: 5 µM; treatment time 24 h; reporter: 7TFP
# Method in brief: as §1
# [5] = test system: SW480; test: as above; conditions: 5 µM; treatment time 24 h; reporter: 7TFP
# Method in brief: as §1
compound,measurement,setting,value
Oc1cc2c(cc1O)C(c1ccccc1)CNCC2 (stereo not given),cell viability,[1],0.981 ± 0.019
same,cell viability,[2],0.944 ± 0.05
same,cell viability,[3],0.934 ± 0.025
same,TCF/Wnt firefly luciferase reporter signal,[4],1.08 ± 0.05
same,TCF/Wnt firefly luciferase reporter signal,[5],1.05 ± 0.064
CC(C)=CCC[C@@H](C)[C@H]1CC[C@@]2(C)C3=C(CC[C@]12C)[C@@]1(C)CC[C@H](O)C(C)(C)[C@@H]1CC3,cell viability,[1],1 ± 0.029
same,cell viability,[2],1.01 ± 0.12
same,cell viability,[3],0.994 ± 0.0085
same,TCF/Wnt firefly luciferase reporter signal,[4],0.952 ± 0.023
same,TCF/Wnt firefly luciferase reporter signal,[5],0.83 ± 0.05
COc1cc(Cc2cnc(N)nc2N)cc(OC)c1OC,cell viability,[1],0.988 ± 0.013
same,cell viability,[2],1 ± 0.15
same,cell viability,[3],0.991 ± 0.013
same,TCF/Wnt firefly luciferase reporter signal,[4],1 ± 0.057
same,TCF/Wnt firefly luciferase reporter signal,[5],0.831 ± 0.17
O=c1oc2c(O)c(O)cc3c(=O)oc4c(O)c(O)cc1c4c23,cell viability,[1],1.03 ± 0.028
same,cell viability,[2],1.125 ± 0.0071
same,cell viability,[3],1.11 ± 0.028
same,TCF/Wnt firefly luciferase reporter signal,[4],0.971 ± 0.055
same,TCF/Wnt firefly luciferase reporter signal,[5],1.045 ± 0.0071
CO[C@H]1C[C@H](O[C@H]2[C@H](C)[C@@H](O[C@@H]3O[C@H](C)C[C@H](N(C)C)[C@H]3OC(C)=O)[C@@H](C)C[C@@]3(CO3)C(=O)[C@H](C)[C@@H](OC(C)=O)[C@@H](C)[C@@H](C)OC(=O)[C@@H]2C)O[C@@H](C)[C@@H]1OC(C)=O,cell viability,[1],1.06
same,cell viability,[2],1.01 ± 0.19
same,cell viability,[3],0.956 ± 0.03
same,TCF/Wnt firefly luciferase reporter signal,[4],1.03 ± 0.11
same,TCF/Wnt firefly luciferase reporter signal,[5],0.945 ± 0.12
Nc1nc(/C(=C/CC(=O)O)C(=O)N[C@@H]2C(=O)N3C(C(=O)O)=CCS[C@H]23)cs1,cell viability,[1],0.988 ± 0.06
same,cell viability,[2],1.03 ± 0.021
same,cell viability,[3],0.985 ± 0.0042
same,TCF/Wnt firefly luciferase reporter signal,[4],1.13 ± 0.22
same,TCF/Wnt firefly luciferase reporter signal,[5],1.01 ± 0.052
Clc1ccccc1C(c1ccccc1)(c1ccccc1)n1ccnc1,cell viability,[1],1.05 ± 0.089
same,cell viability,[2],1 ± 0.11
same,cell viability,[3],0.956 ± 0.0042
same,TCF/Wnt firefly luciferase reporter signal,[4],0.938 ± 0.086
same,TCF/Wnt firefly luciferase reporter signal,[5],1.08 ± 0.014
CN(C)[C@@H]1C(O)=C(C(N)=O)C(=O)[C@@]2(O)C(O)=C3C(=O)c4c(O)ccc(Cl)c4[C@@H](O)[C@H]3C[C@@H]12,cell viability,[1],0.943 ± 0.025
same,cell viability,[2],0.96 ± 0.071
same,cell viability,[3],0.959 ± 0.0085
same,TCF/Wnt firefly luciferase reporter signal,[4],0.924 ± 0.067
same,TCF/Wnt firefly luciferase reporter signal,[5],0.983 ± 0.039
CC(C)=CCc1c(O)cc(C)oc1=O,cell viability,[1],1.05 ± 0.17
same,cell viability,[2],1.07 ± 0.12
same,cell viability,[3],1.055 ± 0.0071
same,TCF/Wnt firefly luciferase reporter signal,[4],1.06 ± 0.1
same,TCF/Wnt firefly luciferase reporter signal,[5],1.03 ± 0.071
CCCc1cc(=O)[nH]c(=S)[nH]1,cell viability,[1],0.959 ± 0.033
same,cell viability,[2],1.065 ± 0.0071
same,cell viability,[3],0.998 ± 0.031
same,TCF/Wnt firefly luciferase reporter signal,[4],0.98 ± 0.057
same,TCF/Wnt firefly luciferase reporter signal,[5],1.02 ± 0.028
CCn1cc(C(=O)O)c(=O)c2cc(F)c(N3CCNCC3)cc21,cell viability,[1],0.944 ± 0.061
same,cell viability,[2],0.98 ± 0.18
same,cell viability,[3],0.926 ± 0.0014
same,TCF/Wnt firefly luciferase reporter signal,[4],1.19 ± 0.042
same,TCF/Wnt firefly luciferase reporter signal,[5],1.07 ± 0.071
COc1cc2c(cc1OC)-c1c(oc3cc(O)cc(O)c3c1=O)CO2,cell viability,[1],0.988 ± 0.12
same,cell viability,[2],0.972 ± 0.096
same,cell viability,[3],0.972 ± 0.0042
same,TCF/Wnt firefly luciferase reporter signal,[4],1.22 ± 0.05
same,TCF/Wnt firefly luciferase reporter signal,[5],1.03 ± 0.035
N=C(N)NCCN1CCCCCCC1,cell viability,[1],1.03 ± 0.035
same,cell viability,[2],1.04 ± 0.11
same,cell viability,[3],1.04 ± 0.05
same,TCF/Wnt firefly luciferase reporter signal,[4],0.983 ± 0.081
same,TCF/Wnt firefly luciferase reporter signal,[5],1.115 ± 0.0071
CC(C)C[C@@H]1NC(=O)[C@H](C)NC1=O [cyclo(alanylleucyl)],cell viability,[1],0.998 ± 0.046
same,cell viability,[2],1.02 ± 0.11
same,cell viability,[3],0.998 ± 0.045
same,TCF/Wnt firefly luciferase reporter signal,[4],0.994 ± 0.0028
same,TCF/Wnt firefly luciferase reporter signal,[5],0.987 ± 0.1
Cc1ccc2c(c1)CC[C@H]1CC(=O)CC[C@]21C,cell viability,[1],1.03 ± 0.035
same,cell viability,[2],1.05 ± 0.097
same,cell viability,[3],0.9365 ± 0.0021
same,TCF/Wnt firefly luciferase reporter signal,[4],0.941 ± 0.13
same,TCF/Wnt firefly luciferase reporter signal,[5],0.957 ± 0.0028
COC(=O)c1c(C)cc(OC(=O)c2c(C)cc(O)c(C=O)c2O)c(C)c1O,cell viability,[1],1.06 ± 0.021
same,cell viability,[2],1.07 ± 0.092
same,cell viability,[3],1.06 ± 0.064
same,TCF/Wnt firefly luciferase reporter signal,[4],1 ± 0.14
same,TCF/Wnt firefly luciferase reporter signal,[5],1.04 ± 0.028
C[C@@H]1C[C@H]2O[C@@H]2/C=C\C=C\C(=O)Cc2c(Cl)c(O)cc(O)c2C(=O)O1 [Radicicol],cell viability,[1],1.07 ± 0.035
same,cell viability,[2],0.802 ± 0.086
same,cell viability,[3],1.07 ± 0.099
same,TCF/Wnt firefly luciferase reporter signal,[4],0.898 ± 0.16
same,TCF/Wnt firefly luciferase reporter signal,[5],0.785 ± 0.035
CO[C@@]1(NC(=O)C(C(=O)O)c2ccc(O)cc2)C(=O)N2C(C(=O)O)=C(CSc3nnnn3C)CO[C@@H]21 (stereo not given in full),cell viability,[1],1.06
same,cell viability,[2],1.02 ± 0.021
same,cell viability,[3],1.07
same,TCF/Wnt firefly luciferase reporter signal,[4],0.962 ± 0.097
same,TCF/Wnt firefly luciferase reporter signal,[5],1.06 ± 0.035
CNS(=O)(=O)Cc1ccc2[nH]cc(CCN(C)C)c2c1,cell viability,[1],1.08 ± 0.099
same,cell viability,[2],1.07 ± 0.05
same,cell viability,[3],0.9885 ± 0.0078
same,TCF/Wnt firefly luciferase reporter signal,[4],1.07 ± 0.099
same,TCF/Wnt firefly luciferase reporter signal,[5],1.07 ± 0.028
O=C1NS(=O)(=O)c2ccccc21,cell viability,[1],0.973 ± 0.052
same,cell viability,[2],1.1 ± 0.085
same,cell viability,[3],1.03 ± 0.044
same,TCF/Wnt firefly luciferase reporter signal,[4],1.1 ± 0.042
same,TCF/Wnt firefly luciferase reporter signal,[5],0.96 ± 0.14
CC(=O)CC(=O)CCC(=O)O,cell viability,[1],1.02 ± 0.11
same,cell viability,[2],0.996 ± 0.12
same,cell viability,[3],0.935 ± 0.033
same,TCF/Wnt firefly luciferase reporter signal,[4],0.844 ± 0.13
same,TCF/Wnt firefly luciferase reporter signal,[5],0.939 ± 0.02
CCN(Cc1ccncc1)C(=O)C(CO)c1ccccc1 (stereo not given),cell viability,[1],0.9915 ± 0.0035
same,cell viability,[2],0.976 ± 0.048
same,cell viability,[3],1.04 ± 0.021
same,TCF/Wnt firefly luciferase reporter signal,[4],1.04 ± 0.057
same,TCF/Wnt firefly luciferase reporter signal,[5],1.08 ± 0.078
CC(=O)N[C@@H](Cc1c[nH]c2ccccc12)C(=O)O,cell viability,[1],0.953 ± 0.0014
same,cell viability,[2],0.955 ± 0.093
same,cell viability,[3],0.985 ± 0.021
same,TCF/Wnt firefly luciferase reporter signal,[4],0.905 ± 0.1
same,TCF/Wnt firefly luciferase reporter signal,[5],0.961 ± 0.016
CC(C)[C@H](N)C(=O)OCCOCn1cnc2c(=O)nc(N)[nH]c21,cell viability,[1],1.01 ± 0.028
same,cell viability,[2],0.879 ± 0.12
same,cell viability,[3],0.938 ± 0.0071
same,TCF/Wnt firefly luciferase reporter signal,[4],0.969 ± 0.16
same,TCF/Wnt firefly luciferase reporter signal,[5],0.876 ± 0.11
COc1ccc(/C=C/C(=O)c2cc(O)ccc2O)cc1,cell viability,[1],0.979 ± 0.044
same,cell viability,[2],0.959 ± 0.073
same,cell viability,[3],0.98 ± 0.029
same,TCF/Wnt firefly luciferase reporter signal,[4],1.18 ± 0.014
same,TCF/Wnt firefly luciferase reporter signal,[5],1.05 ± 0.17
C[C@H](CCC(=O)O)[C@H]1CC[C@H]2[C@@H]3[C@H](O)C[C@@H]4C[C@H](O)CC[C@]4(C)[C@H]3C[C@H](O)[C@]12C,cell viability,[1],0.99 ± 0.043
same,cell viability,[2],1.07 ± 0.15
same,cell viability,[3],1.04 ± 0.066
same,TCF/Wnt firefly luciferase reporter signal,[4],1.02 ± 0.13
same,TCF/Wnt firefly luciferase reporter signal,[5],1.07 ± 0.035
COC(=O)Nc1nc2cc(C(=O)c3ccccc3)ccc2[nH]1,cell viability,[1],0.884 ± 0.069
same,cell viability,[2],0.801 ± 0.1
same,cell viability,[3],1 ± 0.028
same,TCF/Wnt firefly luciferase reporter signal,[4],0.896 ± 0.027
same,TCF/Wnt firefly luciferase reporter signal,[5],0.94 ± 0.023
O=C(OOC(=O)c1ccccc1)c1ccccc1,cell viability,[1],1.015 ± 0.0071
same,cell viability,[2],1.12 ± 0.16
same,cell viability,[3],0.998 ± 0.031
same,TCF/Wnt firefly luciferase reporter signal,[4],0.96 ± 0.071
same,TCF/Wnt firefly luciferase reporter signal,[5],1.03 ± 0.053
NCC(=O)CCC(=O)O,cell viability,[1],1.01 ± 0.021
same,cell viability,[2],1.06 ± 0.042
same,cell viability,[3],1.01 ± 0.021
same,TCF/Wnt firefly luciferase reporter signal,[4],1.1 ± 0.071
same,TCF/Wnt firefly luciferase reporter signal,[5],1.07 ± 0.021
CC(=O)Oc1cccc(O)c1,cell viability,[1],1.01 ± 0.095
same,cell viability,[2],1.06 ± 0.042
same,cell viability,[3],1.07 ± 0.021
same,TCF/Wnt firefly luciferase reporter signal,[4],0.952 ± 0.097
same,TCF/Wnt firefly luciferase reporter signal,[5],1.05 ± 0.028

# From the supplement of paper PMC6522484
